Experimental findings from the supplement of paper PMC10981050 are described below.

Structures can show the parent of a compound that is named as a salt.

In this assay the test system is OCI-AML2. Nature of the assay: cell viability relative to vehicle control; higher = less cytotoxic. The conditions noted are these: 10 µM; SRSF2 genotype: P95H/wt. The method in brief:
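After removal of identity-inconsistent compounds, the Selleck bioactive, kinase and epigenetic probe libraries were screened on CRISPR-edited mutant clones and isogenic wild-type clones of four leukaemia lines. Plates were 384-well, each well holding 2000 cells in 50 µL medium and receiving a single 10 µM acoustically dispensed dose. CellTiter-Glo luminescence was read 48 h later, after the supernatant was taken off. Genedata Screener was used to express viability as percent of the on-plate vehicle control.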
Broadly, the cell viability is a read-out of living cells in per cent, often relative to untreated cells. For `NC(=O)[C@@H](CCC(F)(F)F)N(Cc1ccc(-c2ncon2)cc1F)S(=O)(=O)c1ccc(Cl)cc1`, the cell viability stood at 106%. For `COc1c/c(=C2\C=c3ccccc3=N2)[nH]/c1=C\c1[nH]c(C)cc1C` [Obatoclax mesylate (GX15-070)], the cell viability worked out at 2.7%. Turning to `O=C(O)CC(C(=O)O)n1c(O)c(C2=c3cc(Br)ccc3=NC2=O)sc1=S` (configuration not stated), the cell viability was 113%. Regarding `COc1cc(NS(=O)(=O)c2ccc(N)cc2)nc(OC)n1` [Sulphadimethoxine], the cell viability stood at 90.4%. As to `NC(=O)[C@@H]1CCCN1C(=O)[C@H](Cc1c[nH]cn1)NC(=O)[C@@H]1CCC(=O)N1` [Protirelin], the cell viability is 102%. Take `COC(=O)c1cc(OC)c(O)c(OC)c1` [Methyl syringate]: the cell viability was determined as 96.8%. As to `N=c1ccn2c(n1)O[C@H]1[C@H](O)[C@@H](CO)O[C@H]12` [Cyclocytidine HCl], the cell viability came out at 9.61%. `O=P(O)(O)C(O)(Cc1cccnc1)P(=O)(O)O` [Risedronate sodium]: the cell viability was found to be 93.7%. For the molecule `CN(C)CCOc1ccc(-c2nc(-c3ccncc3)c(-c3ccc4c(c3)CC/C4=N\O)[nH]2)cc1`, the cell viability amounted to 6.47%.

Regarding `COC(=O)C1=C(C)NC(C)=C(C(=O)OCCN2CCN(C(c3ccccc3)c3ccccc3)CC2)C1c1cccc([N+](=O)[O-])c1` (configuration not stated) [Manidipine (Manyper)], the cell viability was 29.8%. Regarding `COC1CCN(C(=O)c2cc(Cc3n[nH]c(=O)c4ccccc34)ccc2F)CC1`, the cell viability was found to be 51.2%.

As for `C=C1C[C@@]23CC[C@H]4[C@@](C)(CCC[C@@]4(C)C(=O)O[C@@H]4O[C@H](CO)[C@@H](O)[C@H](O)[C@H]4O)[C@@H]2CC[C@]1(O[C@@H]1O[C@H](CO)[C@@H](O)[C@H](O)[C@H]1O[C@@H]1O[C@H](CO)[C@@H](O)[C@H](O)[C@H]1O)C3` [Stevioside], the cell viability is 108%. With `Cc1cc(=O)oc2ccc(O)cc12` [6-Hydroxy-4-methylcoumarin], the cell viability came to 96%.

As to `COC1C(O)C(O)C(O)C(O)C1O` (configuration not stated) [Sequoyitol], the cell viability was 99.7%.

For the molecule `CC1(C)O[C@@H]2C[C@H]3[C@@H]4CCC5=CC(=O)C=C[C@]5(C)[C@@]4(F)[C@@H](O)C[C@]3(C)[C@]2(C(=O)CO)O1` [Triamcinolone Acetonide], the cell viability came to 114%.

Consider `COc1ccc(C(C)=O)c(O)c1` [Paeonol (Peonol)], for which the cell viability stood at 98.3%.

Take `COc1cccc(/C=N/N(C(=O)C(F)(F)F)c2ccc(C)cc2C)c1`: the cell viability came to 101%. For `C=C1C(=O)[C@]23[C@H](O)[C@H]1CC[C@H]2[C@@]12CO[C@]3(O)[C@@H](O)[C@@H]1C(C)(C)CC[C@@H]2O` [Oridonin (Isodonol)], the cell viability came to 17.9%. `CN(CCOc1ccc(CC2SC(=O)NC2=O)cc1)c1ccccn1` (configuration not stated) [Rosiglitazone maleate]: the cell viability stood at 91.5%. The same measure for `CC(C)C[C@@H]1NC(=O)[C@@H](C(C)C)NC(=O)[C@@H]2CCCN2C(=O)[C@@H](CC(=O)O)NC(=O)[C@@H](Cc2c[nH]c3ccccc23)NC1=O`: 103%; for `Cc1cc(Nc2ncc3c(n2)N(C)C(=O)N(c2cc(NC(=O)c4cccc(C(F)(F)F)c4)ccc2C)C3)n(C)n1` [Pluripotin (SC1)]: 12.7%; for `C[C@]12C=CC(=O)C=C1CC[C@H]1[C@@H]3C[C@@H](O)[C@](O)(C(=O)CO)[C@@]3(C)C[C@H](O)[C@@]12F` [Triamcinolone (Aristocort)]: 110%. On to `O=C(O)CCC(=O)O` [Succinic acid], for which the cell viability stood at 85.1%. `CCOP(=O)(OCC)C(=Cc1cc(C(C)(C)C)c(O)c(C(C)(C)C)c1)P(=O)(OCC)OCC`: the cell viability came to 90.9%.

As for `O=C(/C=C/C=C/c1ccc2c(c1)OCO2)N1CCCCC1` [Piperine (1-Piperoylpiperidine)], the cell viability worked out at 85.6%. The result for `Cc1cc(=O)n(-c2ccccc2)n1C` [Antipyrine] reads 84.8%; that for `CC(=O)OC(CC(C)C1=C2CC(O)C3C4(C)CCC(=O)C(C)(C)C4CCC3(C)C2(C)CC1)C1OC1(C)C` (configuration not stated) [Alisol B Acetate], 64.1%. Regarding `CC(=O)Nc1ccccc1` [Acetanilide (Antifebrin)], the cell viability is 105%. Regarding `CCS(=O)(=O)N1CC(CC#N)(n2cc(-c3ncnc4[nH]ccc34)cn2)C1`, the cell viability turned out to be 84.7%. Regarding `O=C(O)[C@H]1O[C@@H](Oc2cc3oc(-c4ccc(O)cc4)cc(=O)c3c(O)c2O)[C@H](O)[C@@H](O)[C@@H]1O` [Scutellarin], the cell viability is 101%. For the molecule `Cc1cc(S(=O)(=O)O)c2c(C)ccc(C(C)C)cc1-2` [Sodium gualenate], the cell viability is 95.2%.

For the molecule `O=C(Nc1ccc(OC(F)(F)Cl)cc1)c1cnc(N2CC[C@@H](O)C2)c(-c2cc[nH]n2)c1` [Asciminib (ABL001)], the cell viability was found to be 41.2%.
